# According to PubChem BioAssay (Tox21):
# Records with an inconclusive call do not appear. A number with no mark means an inactive call. Active and inactive are the calls of the source. The call rests on the fitted dose curve; in most records, active means well fitted activation curve with a large enough effect in the repeat runs; inconclusive means weak or mixed curves; inactive means flat fitted curve, though single readings scatter.
# Experiment: A CellTox Green Cytotoxicity Assay to monitor cytotoxicity in HepG2 cells - 24 hour (AID 1224878); further: nearly all actives have a fitted effect of over 45% in size
# Details: CellTox Green fluorescence; series mostly up to 76.8 µM; cytotoxicity: at the top concentration
# From the text: National Center for Advancing Translational Sciences [NCATS]
# NIH Chemical Genomics Center [NCGC]
# U.S. Environmental Protection Agency [EPA]
# National Institutes of Environmental Health Sciences [NIEHS]
# National Toxicology Program [NTP]
# Cell-based models are critical for drug discovery. Determining the natural cytotoxic effects resulting from test compounds is an essential research activity. A CellTox Green Cytotoxicity Assay to monitor cytotoxicity in real time of continues cell culture during 40 hours of the compound treatment was used to screen Tox21 10K library compounds in HepG2 cells. CellTox Green Cytotoxicity Assay is a nonlytic, homogeneous, biofluorescent method to measure cytotoxicity in cell culture after experimental manipulation. The assay system uses a proprietary asymmetric cyanine dye that is excluded from viable cells but preferentially stains the dead cell's DNA. […] Viable cells produce no appreciable increases in fluorescence. Therefore, the fluorescence signal produced by the binding interaction with dead cell DNA is proportional to cytotoxicity.
# The mixture of HepG2 cell suspension and reagents were dispensed at 600cells/6 ul/well in 1536-well tissue culture treated black solid bottom plates using a Multidrop dispenser. After the assay plates were incubated at a 37 C/5% CO2 incubator for 5 hours, 23 nL of compounds dissolved in DMSO, positive and negative controls was transferred to the assay plate by a pintool work station. The plates were incubated at 37 C for 40 hours. The fluorescence intensity were measured at 0h, 8h, 16h, 24h, 32h and 40h time points using ViewLux plate reader during compound treatment.
# On the % scale 0 is the no-effect control and ±100 the full control effect; potency means the concentration at half of the fitted maximal effect.
SMILES,Potency,cytotoxicity
NCc1cccc(C2CCN(C(=O)c3ccc(C#Cc4ccccc4F)o3)CC2)c1,38.9 µM (active),
Cc1ccc2sc3cccc(C)c3c2c1,,-10.8%
N#CCCOCCC#N,,-8.62%
c1ccc(-c2ccc(C(c3ccccc3)n3ccnc3)cc2)cc1 (stereo not given),,3.34% [at 35.3 µM]
Clc1ccc2c(Cl)ccnc2c1,,1.13%
CC(=O)Nc1ccc(N=Nc2cc(C)ccc2O)cc1,,-11.3%
C=COCCCC,,-12.5%
CC(C)(c1ccc(Oc2ccc(N)cc2)cc1)c1ccc(Oc2ccc(N)cc2)cc1,,3.52%
COc1cc([C@@H]2c3cc4c(cc3[C@@H](O[C@@H]3O[C@@H]5CO[C@@H](C)O[C@H]5[C@H](O)[C@H]3O)[C@H]3COC(=O)[C@H]23)OCO4)cc(OC)c1O,48.4 µM (active),
CCCCCCCCOC(=O)c1cc(O)c(O)c(O)c1,43.6 µM (active),
CC(C)(C)C1=CC(=O)C(C(C)(C)C)=CC1=O,,-20.5% [at 35.3 µM]
Cc1cccc2c1ccc1ccccc12,,4.7%
CCCOC(=O)c1ccc(O)cc1,,-2.98%
C=Cc1ccncc1,,1.56%
COc1cccc(-c2ccc(/C=C\CN3CCCCCC3)cc2Cl)c1,43.4 µM (active),
CC/C=C\C/C=C\C/C=C\CCCCCCCC(=O)OC,,-4.23%
C/C(=C\c1ccc(C(=O)O)cc1)c1ccc2c(c1)C(C)(C)CCC2(C)C,,18.6% [at 35.3 µM]
O=c1cc[nH]cc1,,-9.6%
CCC(C)(C)c1ccc(CC(C)CN2C[C@@H](C)O[C@@H](C)C2)cc1 (stereo not given in full),21.3 µM (active),
O=C(N[C@H](CO)[C@H](O)c1ccc([N+](=O)[O-])cc1)C(Cl)Cl,,-5.44%

SMILES,Potency,cytotoxicity
Cc1ccc(C=O)cc1,,0.35% [at 35.3 µM]
CC(C=O)c1ccccc1 (stereo not given),,-8.47%
CCN(CCC#N)c1ccc(N=Nc2ccc([N+](=O)[O-])cc2)cc1,,-13.9%
O=C(CCCCCCCCc1cccnc1)N1CCC(C=C(c2ccccc2)c2ccccc2)CC1,,0.0781%
ClC(c1ccccc1)(c1ccccc1)c1ccccc1,,-1.77%
CN1CC[C@H](c2c(O)cc(O)c3c(=O)cc(-c4ccccc4Cl)oc23)[C@H](O)C1,0.268 µM (active),
C/C=C/C(=O)OCC(C)C,,1.86%
CCc1c(C)cc(N)c(CC)c1N,,-11.1%
C1CCSC1,,3.35%
C=C1CC[C@H]2O[C@]2(C)CC[C@@H]2[C@@H]1CC2(C)C,,-9.27%
SC1CCCCC1,,7.09%
CN1CCN(c2ccccc2/C=C2\SCCN(c3ccc(Cl)c(Cl)c3)C2=O)CC1,24.5 µM (active),
CCCCCCCCCCCC(=O)Cl,,0.16%
CCNc1nc(NC(C)(C)C)nc(OC)n1,,1.84%
O=C(NCc1ncc(C(F)(F)F)cc1Cl)c1c(Cl)cccc1Cl,,7.13%
O=C(O)C[C@H](O)C[C@H](O)/C=C/c1c(C2CC2)nc2ccccc2c1-c1ccc(F)cc1,2.61 µM (active),
CN[C@H]1CC[C@@H](c2ccc(Cl)c(Cl)c2)c2ccc(S(N)(=O)=O)cc21,13.8 µM (active),
CN(C)CCOc1ccc(/C(=C(/CCCl)c2ccccc2)c2ccccc2)cc1,32.5 µM (active),
COc1cc2ncnc(Nc3cccc(Cl)c3)c2cc1OC,,-17.9% [at 15.8 µM]
Cc1cc(F)ccc1-c1cc(N2CC[C@@H](O)[C@H]2CO)ncc1N(C)C(=O)C(C)(C)c1cc(C(F)(F)F)cc(C(F)(F)F)c1,38.3 µM (active),
